Measured potencies and affinities stand elsewhere. Values without a mark were called inactive.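 The calls were made as follows: active = fitted half-maximal concentration for loss of cell signal no higher than twice the top valid tested concentration; inconclusive = flat curve at 30 to 70% inhibition, or poor fit; inactive = flat within 30%, signal rise, or potency above limit.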
Assay: cytotoxicity toward MDA-MB-231 breast cancer cells – cell-based, CellTiter-Glo luminescence, cherry-pick, cytotoxicity control for RAD54 inhibitor project, dose response (AID 651692);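 also: 0% = median of sample compound wells and -100% = staurosporine control wells; more negative values mean stronger loss of viable cell signal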
Settings: MDA-MB-231 viability, 24 h; series mostly up to 26 µM; activity change, negative = growth inhibition: at the top concentration

Point of comparison: `Cc1ccc(-c2nc(N(C)C3CCN(C)CC3)c3ccccc3n2)cc1`, “activity change, negative = growth inhibition” value -10.9%. Against it:
- COc1ccc2c(c1)[nH]c1c(C)nccc12 — higher, -8.19%
- CCN1CCN(c2ccc(N)c(C)c2)CC1 — higher, 0.217%
- CN1CCN(c2ccc(N)cc2)CC1 — higher, -5.01%
- Nc1ccc(CCN2CCCC2)cc1 — higher, 3.15%
- CCNCCNc1ccc([N+](=O)[O-])c2cccnc12 — higher, -2.9%
- Nc1ccc(C2(c3ccc(N)cc3)CN3CCC2CC3)cc1 — higher, 3.5%
- CN1CCN(c2cc(N3CCNCC3)ccc2[N+](=O)[O-])CC1 — higher, 5.42%
- CC(Cc1ccccc1)NCC(=O)Nc1cc(N(C)C)nc2ccccc12 (stereo not drawn) — higher, 1.39%
- Cc1nccc2c1[nH]c1ccccc12 — higher, 0.422%
- Nc1ccnn1C1CCNCC1 — higher, 2.95%
- O=C(NC1CN2CCC1CC2)c1cc(Cl)c([N+](=O)[O-])c2nc[nH]c12 (stereo not drawn) — higher, -4.87%
- CN1CCC(N(C)c2nc(-c3ccccc3)nc3ccccc23)CC1 — higher, -4.35%

Source: PubChem BioAssay AID651692 (Broad Institute, 2012)
